# Laboratory results published in PubChem BioAssay (NCI).
# This is part of a sample that, as a whole, favours compounds with a hit. Of some 83,000 tested, about 20% had one in any assay.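 Step 1: grow cells in 96-well plates. Step 2: add test compound at a single concentration. Step 3: incubate 48 h. Step 4: record percent growth.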 Values without a mark were called inactive. Rule for the calls: active = growth percent below 10; inactive = the rest.
# System: OVCAR-3 ovarian
# Assay: NCI-60 one-dose screen, 48 h (100 = growth as untreated, 0 = no growth, -100 = all killed)
# Details: 10 µM unless noted
row,Compound,growth
1,COC(=O)Cc1cc(COC(C)=O)ccc1C,109%
2,Cc1ccc(/C=N/NC(N)=S)s1,105%
3,Cc1cc(=O)n(Nc2ccccc2)c(O)c1C#N,98.6%
4,CN(C)c1ccc(O)c2c1CC1CC3C(N(C)C)C(=O)C(C(N)=O)=C(O)C3(O)C(=O)C1=C2O (stereo not given),46.6%
5,C/C(=N\N=C(/C)c1cccc([N+](=O)[O-])c1)c1cccc([N+](=O)[O-])c1,58.1%
6,CC(=O)c1ccc(C)cc1,111%
7,O=C1Nc2ccccc2/C1=C\c1ccccc1O,89.3%
8,CCOC(=O)Nc1nccs1,109%
9,CCNC(=O)Oc1ccc[nH]c1=O,112%
10,CC(=O)OCC1OC(n2cnc3c(=S)nc(N)[nH]c32)C(OC(C)=O)C1OC(C)=O (stereo not given),83.4%
11,CC(CO)(CO)C(=O)O,106%
12,CCOC(=O)CNC,111%
13,CC(c1ccccc1)N(C)C (stereo not given),120%
14,COC1CC(OC(=O)c2ccc([N+](=O)[O-])cc2)C(COC(=O)c2ccc([N+](=O)[O-])cc2)O1 (stereo not given),111%
15,Nc1cccc2cccc(O)c12,87.1%
16,CC(CCC#N)(CCC#N)C(=O)c1ccccc1,123%
17,O=[N+]([O-])c1c(Cl)ncnc1Cl,105%
18,NS(=O)(=O)c1cc(=O)[nH]c(=O)[nH]1,116%
19,COc1ccc2c(Cl)cc(NC(=O)Nc3c(C)cccc3C)nc2c1,78.2%
20,CC(=O)c1cccc(O)c1,115%
